In PubChem BioAssay AID1159580 (chemical genetic matrix, 2015):
“And” between values parts separate entries of the source, which are not always exact repeats. Equal entries are not always repeated. Among all 5,500 compounds or so, about 2,000 (36%) were called active. Inconclusive results (about 18%) are left out. No stated cut-off is given here; in the data, active means normalized growth mostly below about 0.91 (no sharp cut-off); inconclusive means no clear call, values can overlap the other calls; inactive means mostly above about 0.92. The list shows a part of the results.

Experiment: chemical genetic growth profiling, strain panel (AID 1159580);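 further: tested at 20 µM; growth read once vehicle control cultures reached saturation at 30 °C; 1 = growth at the plate median or of vehicle wells; lower values mean less growth of the strain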
Conditions: growth OD

Measured: normalized growth

Cc1cc(O)ccc1Cl
active: S. cerevisiae deletion strains, locus YAL021C, strain ccr4, active compounds read low 1.11 [resistant] | S. cerevisiae deletion strains, locus YDR137W, strain rgp1, active compounds read low 0.816 | S. cerevisiae deletion strains, locus YDR159W, strain sac3, active compounds read low 0.784 | S. cerevisiae deletion strains, locus YDR195W, strain ref2 1.2 [resistant] | S. cerevisiae deletion strains, locus YLR262C, strain YPT6 (second series), active compounds read low 0.814 | S. cerevisiae deletion strains, locus YMR125W, strain sto1, active compounds read low 1.13 [resistant]
inactive: S. cerevisiae deletion strains, locus YAL026C, strain drs2, active compounds read low 1.01 | S. cerevisiae deletion strains, locus YAL030W, strain snc1, active compounds read low 1.02 | S. cerevisiae deletion strains, locus YBL061C, strain skt5, active compounds read low 0.992 | S. cerevisiae deletion strains, locus YBR009C, strain hhf1, active compounds read low 0.999 | S. cerevisiae deletion strains, locus YBR021W, strain FUR4, active compounds read low 1.02 | S. cerevisiae deletion strains, locus YBR023C, strain chs3, active compounds read low 1.01 | S. cerevisiae deletion strains, locus YBR171W, strain sec66, active compounds read low 0.997 | S. cerevisiae deletion strains, locus YBR229C, strain ROT2, active compounds read low 1 | S. cerevisiae deletion strains, locus YBR231C, strain swc5, active compounds read low 0.993 | S. cerevisiae deletion strains, locus YBR279W, strain paf1, active compounds read low 1.02 | S. cerevisiae deletion strains, locus YCL011C, strain gbp2, active compounds read low 1.01 | S. cerevisiae deletion strains, locus YCL016C, strain dcc1, active compounds read low 1.01 | S. cerevisiae deletion strains, locus YCL029C, strain bik1, active compounds read low 0.983 | S. cerevisiae deletion strains, locus YCL069W, strain vba3, active compounds read low 1.02 | S. cerevisiae deletion strains, locus YCR088W, strain abp1, active compounds read low 1.01 | S. cerevisiae deletion strains, locus YDL005C, strain med2, active compounds read low 1.02 | S. cerevisiae deletion strains, locus YDL035C, strain GPR1, active compounds read low 0.955 | S. cerevisiae deletion strains, locus YDL040C, strain nat1, active compounds read low 1 | S. cerevisiae deletion strains, locus YDL074C, strain BRE1, active compounds read low 0.987 | S. cerevisiae deletion strains, locus YDL101C, strain DUN1, active compounds read low 1.03 | S. cerevisiae deletion strains, locus YDL185W, strain tfp1, active compounds read low 0.986 | S. cerevisiae deletion strains, locus YDL192W, strain arf1, active compounds read low 1 | S. cerevisiae deletion strains, locus YDR001C, strain nth1, active compounds read low 1.01 | S. cerevisiae deletion strains, locus YDR069C, strain doa4, active compounds read low 1.03 | S. cerevisiae deletion strains, locus YDR101C, strain arx1, active compounds read low 0.992 | S. cerevisiae deletion strains, locus YDR162C, strain NBP2, active compounds read low 0.986 | S. cerevisiae deletion strains, locus YDR297W, strain sur2, active compounds read low 1.03 | S. cerevisiae deletion strains, locus YDR318W, strain mcm21, active compounds read low 0.993 | S. cerevisiae deletion strains, locus YDR334W, strain swr1, active compounds read low 1.02 | S. cerevisiae deletion strains, locus YDR335W, strain msn5, active compounds read low 1 | S. cerevisiae deletion strains, locus YDR388W, active compounds read low 1 | S. cerevisiae deletion strains, locus YDR392W, strain spt3, active compounds read low 0.944 | S. cerevisiae deletion strains, locus YDR502C, strain sam2, active compounds read low 0.974 | S. cerevisiae deletion strains, locus YEL003W, strain gim4, active compounds read low 1.01 | S. cerevisiae deletion strains, locus YEL037C, strain rad23, active compounds read low 1.01 | S. cerevisiae deletion strains, locus YEL061C, strain CIN8 (second series), active compounds read low 1.01 | S. cerevisiae deletion strains, locus YEL061C, strain CIN8, active compounds read low 0.999 | S. cerevisiae deletion strains, locus YER015W, strain faa2, active compounds read low 0.993 | S. cerevisiae deletion strains, locus YER016W, strain bim1, active compounds read low 0.994 | S. cerevisiae deletion strains, locus YER110C, active compounds read low 1.01 | S. cerevisiae deletion strains, locus YER111C, strain swi4, active compounds read low 1.01 | S. cerevisiae deletion strains, locus YER155C, strain BEM2 (second series), active compounds read low 0.991 | S. cerevisiae deletion strains, locus YER155C, strain BEM2, active compounds read low 1 | S. cerevisiae deletion strains, locus YER167W, strain BCK2, active compounds read low 0.997 | S. cerevisiae deletion strains, locus YFR010W, strain ubp6, active compounds read low 1 | S. cerevisiae deletion strains, locus YGL078C, strain dbp3, active compounds read low 0.981 | S. cerevisiae deletion strains, locus YGL086W, strain mad1, active compounds read low 0.968 | S. cerevisiae deletion strains, locus YGL167C, strain pmr1, active compounds read low 1.02 | S. cerevisiae deletion strains, locus YGL173C, strain kem1, active compounds read low 0.948 | S. cerevisiae deletion strains, locus YGL227W, strain vid30, active compounds read low 1 | S. cerevisiae deletion strains, locus YGL240W, strain doc1, active compounds read low 0.999 | S. cerevisiae deletion strains, locus YGL248W, strain PDE1, active compounds read low 1.02 | S. cerevisiae deletion strains, locus YGL253W, strain hxk2, active compounds read low 1.01 | S. cerevisiae deletion strains, locus YGR135W, strain pre9, active compounds read low 1.02 | S. cerevisiae deletion strains, locus YGR252W, strain gcn5, active compounds read low 0.936 | S. cerevisiae deletion strains, locus YHR013C, strain ard1, active compounds read low 1.13 | S. cerevisiae deletion strains, locus YHR027C, strain rpn1, active compounds read low 0.991 | S. cerevisiae deletion strains, locus YHR030C, strain SLT2, active compounds read low 0.999 and 0.932 | S. cerevisiae deletion strains, locus YHR079C, strain IRE1 (second series), active compounds read low 1.01 | S. cerevisiae deletion strains, locus YHR079C, strain IRE1, active compounds read low 0.954 | S. cerevisiae deletion strains, locus YHR094C, strain hxt1, active compounds read low 1.01 | S. cerevisiae deletion strains, locus YHR129C, strain ARP1, active compounds read low 1.01 | S. cerevisiae deletion strains, locus YHR142W, strain chs7, active compounds read low 0.981 | S. cerevisiae deletion strains, locus YHR200W, strain rpn10, active compounds read low 1 | S. cerevisiae deletion strains, locus YIL066C, strain RNR3, active compounds read low 1 | S. cerevisiae deletion strains, locus YIL073C, strain SPO22, active compounds read low 1.04 | S. cerevisiae deletion strains, locus YIL125W, strain kgd1, active compounds read low 1.01 | S. cerevisiae deletion strains, locus YIR030C, strain dcg1, active compounds read low 1 | S. cerevisiae deletion strains, locus YJL092W, strain hpr5, active compounds read low 0.989 | S. cerevisiae deletion strains, locus YJL095W, strain BCK1 (second series), active compounds read low 1.01 | S. cerevisiae deletion strains, locus YJL095W, strain BCK1, active compounds read low 1.02 and 0.938 | S. cerevisiae deletion strains, locus YJL115W, strain asf1, active compounds read low 1.02 | S. cerevisiae deletion strains, locus YJL129C, strain trk1, active compounds read low 1 | S. cerevisiae deletion strains, locus YJL134W, strain LCB3, active compounds read low 1.01 | S. cerevisiae deletion strains, locus YJL154C, strain vps35, active compounds read low 1.01 | S. cerevisiae deletion strains, locus YJL164C, strain tpk1, active compounds read low 1.02 | S. cerevisiae deletion strains, locus YJL166W, strain qcr8, active compounds read low 1 | S. cerevisiae deletion strains, locus YJL168C, strain set2, active compounds read low 1.01 | S. cerevisiae deletion strains, locus YJL187C, strain SWE1 (second series), active compounds read low 1.02 | S. cerevisiae deletion strains, locus YJR043C, strain POL32, active compounds read low 0.991 | S. cerevisiae deletion strains, locus YJR066W, strain TOR1, active compounds read low 0.942 | S. cerevisiae deletion strains, locus YKL009W, strain mrt4, active compounds read low 0.979 | S. cerevisiae deletion strains, locus YKL068W, active compounds read low 1 | S. cerevisiae deletion strains, locus YKL085W, strain MDH1 (second series), active compounds read low 0.998 | S. cerevisiae deletion strains, locus YKL085W, strain MDH1, active compounds read low 0.998 | S. cerevisiae deletion strains, locus YKL160W, strain elf1, active compounds read low 1.02 | S. cerevisiae deletion strains, locus YKR001C, strain vps1, active compounds read low 0.937 | S. cerevisiae deletion strains, locus YKR026C, strain gcn3, active compounds read low 1.01 | S. cerevisiae deletion strains, locus YKR091W, strain srl3, active compounds read low 1.03 | S. cerevisiae deletion strains, locus YLL001W, strain dnm1, active compounds read low 0.992 | S. cerevisiae deletion strains, locus YLL026W, active compounds read low 0.987 | S. cerevisiae deletion strains, locus YLL041C, strain sdh2, active compounds read low 1 | S. cerevisiae deletion strains, locus YLR027C, strain aat2, active compounds read low 1 | S. cerevisiae deletion strains, locus YLR039C, strain RIC1, active compounds read low 0.874 | S. cerevisiae deletion strains, locus YLR058C, strain SHM2, active compounds read low 1.02 | S. cerevisiae deletion strains, locus YLR102C, strain apc9, active compounds read low 1 | S. cerevisiae deletion strains, locus YLR113W, strain HOG1, active compounds read low 0.965 | S. cerevisiae deletion strains, locus YLR221C, strain rsa3, active compounds read low 0.994 | S. cerevisiae deletion strains, locus YLR258W, strain gsy2, active compounds read low 1.01 | S. cerevisiae deletion strains, locus YLR262C, strain YPT6, active compounds read low 0.904 | S. cerevisiae deletion strains, locus YLR268W, strain sec22, active compounds read low 0.991 | S. cerevisiae deletion strains, locus YLR320W, strain mms22, active compounds read low 0.959 | S. cerevisiae deletion strains, locus YLR330W, strain CHS5, active compounds read low 1 | S. cerevisiae deletion strains, locus YLR342W, strain FKS1 (second series), active compounds read low 0.986 | S. cerevisiae deletion strains, locus YLR342W, strain FKS1, active compounds read low 0.982 | S. cerevisiae deletion strains, locus YLR357W, strain rsc2, active compounds read low 1.08 | S. cerevisiae deletion strains, locus YLR370C, strain arc18, active compounds read low 1.01 | S. cerevisiae deletion strains, locus YLR371W, strain rom2, active compounds read low 1 | S. cerevisiae deletion strains, locus YLR384C, strain iki3, active compounds read low 0.993 | S. cerevisiae deletion strains, locus YLR418C, strain cdc73, active compounds read low 1.02 | S. cerevisiae deletion strains, locus YML016C, strain PPZ1, active compounds read low 1 | S. cerevisiae deletion strains, locus YML032C, strain rad52, active compounds read low 0.981 | S. cerevisiae deletion strains, locus YML120C, strain ndi1, active compounds read low 1 | S. cerevisiae deletion strains, locus YML124C, strain tub3, active compounds read low 0.994 | S. cerevisiae deletion strains, locus YMR058W, strain fet3, active compounds read low 0.965 | S. cerevisiae deletion strains, locus YMR078C, strain ctf18, active compounds read low 1.01 | S. cerevisiae deletion strains, locus YMR129W, active compounds read low 1.02 | S. cerevisiae deletion strains, locus YMR205C, strain PFK2, active compounds read low 0.987 | S. cerevisiae deletion strains, locus YMR223W, strain ubp8, active compounds read low 1.01 | S. cerevisiae deletion strains, locus YMR231W, strain pep5, active compounds read low 1.02 | S. cerevisiae deletion strains, locus YMR263W, strain SAP30, active compounds read low 1.02 | S. cerevisiae deletion strains, locus YMR307W, strain GAS1, active compounds read low 0.957 | S. cerevisiae deletion strains, locus YNL067W, strain RPL9B, active compounds read low 1.02 | S. cerevisiae deletion strains, locus YNL071W, strain lat1, active compounds read low 1.01 | S. cerevisiae deletion strains, locus YNL153C, strain GIM3, active compounds read low 1.03 | S. cerevisiae deletion strains, locus YNL183C, strain NPR1, active compounds read low 0.896 | S. cerevisiae deletion strains, locus YNL209W, strain ssb2, active compounds read low 1 | S. cerevisiae deletion strains, locus YNL233W, strain BNI4, active compounds read low 1.01 | S. cerevisiae deletion strains, locus YNL248C, strain rpa49, active compounds read low 1.02 | S. cerevisiae deletion strains, locus YNL250W, strain rad50, active compounds read low 0.996 | S. cerevisiae deletion strains, locus YNL271C, strain bni1, active compounds read low 1.01 | S. cerevisiae deletion strains, locus YNL298W, strain CLA4, active compounds read low 0.95 | S. cerevisiae deletion strains, locus YNL307C, strain MCK1, active compounds read low 1 | S. cerevisiae deletion strains, locus YNL322C, strain KRE1 (second series), active compounds read low 1.06 | S. cerevisiae deletion strains, locus YNL322C, strain KRE1, active compounds read low 0.999 | S. cerevisiae deletion strains, locus YNR049C, strain mso1, active compounds read low 0.999 | S. cerevisiae deletion strains, locus YNR052C, strain pop2, active compounds read low 1 | S. cerevisiae deletion strains, locus YOL012C, strain htz1 1.23 | S. cerevisiae deletion strains, locus YOL147C, strain pex11, active compounds read low 0.997 | S. cerevisiae deletion strains, locus YOR001W, strain rrp6, active compounds read low 0.991 | S. cerevisiae deletion strains, locus YOR061W, strain CKA2, active compounds read low 0.999 | S. cerevisiae deletion strains, locus YOR069W, strain VPS5, active compounds read low 1.01 | S. cerevisiae deletion strains, locus YOR070C, strain gyp1, active compounds read low 0.993 | S. cerevisiae deletion strains, locus YOR080W, strain dia2, active compounds read low 1.02 | S. cerevisiae deletion strains, locus YOR083W, strain WHI5, active compounds read low 0.936 | S. cerevisiae deletion strains, locus YOR106W, strain vam3, active compounds read low 0.976 | S. cerevisiae deletion strains, locus YOR136W, strain idh2, active compounds read low 0.999 | S. cerevisiae deletion strains, locus YOR144C, strain elg1, active compounds read low 1 | S. cerevisiae deletion strains, locus YOR184W, strain ser1, active compounds read low 0.982 | S. cerevisiae deletion strains, locus YOR231W, strain MKK1, active compounds read low 0.937 | S. cerevisiae deletion strains, locus YOR265W, strain rbl2, active compounds read low 1.01 | S. cerevisiae deletion strains, locus YOR270C, strain vph1, active compounds read low 1.01 | S. cerevisiae deletion strains, locus YOR290C, strain snf2, active compounds read low 1.02 | S. cerevisiae deletion strains, locus YOR316C, strain cot1, active compounds read low 1.01 | S. cerevisiae deletion strains, locus YPL051W, strain arl3, active compounds read low 0.992 | S. cerevisiae deletion strains, locus YPL078C, strain atp4, active compounds read low 0.938 | S. cerevisiae deletion strains, locus YPL106C, strain sse1, active compounds read low 1.1 | S. cerevisiae deletion strains, locus YPL240C, strain hsp82, active compounds read low 1.02 | S. cerevisiae deletion strains, locus YPL256C, strain CLN2, active compounds read low 0.968 | S. cerevisiae deletion strains, locus YPR119W, strain clb2, active compounds read low 1 | S. cerevisiae deletion strains, locus YPR141C, strain kar3, active compounds read low 1 | S. cerevisiae deletion strains, locus YPR163C, strain tif3, active compounds read low 1 | S. cerevisiae deletion strains, locus YPR167C, strain met16, active compounds read low 0.994 | S. cerevisiae deletion strains, strain wtn01, active compounds read low 0.974 | S. cerevisiae strains, strain wild type, active compounds read low 1.01
